The source of these data is PubChem BioAssay (NCI).

Structures are written as SMILES. This is part of a sample that, as a whole, favours compounds with a hit. Of some 83,000 tested, about 20% had one in any assay.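 48-hour exposure, single concentration, 96-well plates; percent growth endpoint where 0 means no net growth. Active: below 10.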 Unmarked numbers belong to inactive results. Calls of active or inactive are those of the source.

Among the test systems are NCI-H23 lung; NCI-H226 lung; NCI-H322M lung; HOP-62 NSCLC; NCI-H460 lung; HOP-92 NSCLC; NCI-H522 lung; A549/ATCC NSCLC; 786-0 renal; COLO 205 colon.
What all share (experiment): NCI-60 one-dose screen, 48 h (100 = growth as untreated, 0 = no growth, -100 = all killed)
What all share (conditions): 10 µM

On to `O=C(/C=C/Nc1ccc(F)cc1F)c1ccc2c(c1)Nc1ccccc1S2`, for which the growth was 70.3% with NCI-H23 lung; 53.2% in the assay with NCI-H226 lung; 89.3% with NCI-H322M lung; 78.5% with HOP-62 NSCLC; 55.4% with NCI-H460 lung; 85.5% with HOP-92 NSCLC. Besides, the growth is 75% in the assay with NCI-H522 lung, 81% in the assay with A549/ATCC NSCLC, 88.1% in the assay with 786-0 renal and 80.6% with COLO 205 colon.
Take `O=C(CSc1nnc(-c2ccc3nc(-c4ccccc4)[nH]c3c2)o1)Nc1ccc(Cl)cc1`: the growth in the assay on NCI-H23 lung is 21.4%; in the assay on NCI-H226 lung it was 31.4%; in the assay on NCI-H322M lung it was 63.9%; in the assay with HOP-62 NSCLC, 62.9%; in the assay with NCI-H460 lung it was 48.8%; with HOP-92 NSCLC it was 79.1%. Besides, the growth was 28.7% in the assay with NCI-H522 lung, 57.1% in the assay on A549/ATCC NSCLC, 16.9% with 786-0 renal and 73.2% in the assay with COLO 205 colon.
Take `CN1CCN(c2ccc(Nc3nc(NCCCNC(=O)c4ccc(F)cc4)c4sccc4n3)cc2)CC1`: the growth is 74.8% with NCI-H23 lung; 81.2% with NCI-H226 lung; 79.9% in the assay on NCI-H322M lung; 92.5% in the assay on HOP-62 NSCLC; 62.5% in the assay with NCI-H460 lung; 56.8% with HOP-92 NSCLC. Further, the growth was 87.5% with NCI-H522 lung, 56.3% in the assay on A549/ATCC NSCLC, -4.91% (active) in the assay with 786-0 renal and 90.3% with COLO 205 colon.
For the compound `Cn1cc(-c2cc(N)n3nc(-c4c[nH]c5ccc(Br)cc45)cc3n2)c2cccnc21`, the growth in the assay on NCI-H23 lung is -84% (active); in the assay on NCI-H226 lung, -71.2% (active); in the assay with NCI-H322M lung, -42% (active); in the assay on HOP-62 NSCLC, -89.6% (active); with NCI-H460 lung, -35.7% (active); in the assay with HOP-92 NSCLC, -67.7% (active). Moreover, the growth was -82.8% (active) with NCI-H522 lung, -80% (active) in the assay on A549/ATCC NSCLC, -80.2% (active) in the assay with 786-0 renal and -85.8% (active) with COLO 205 colon.
Regarding `CC(=O)Nc1ccc(-n2cnc3cc(-c4ccc(NS(C)(=O)=O)cc4)ccc32)cc1`, the growth was 61% in the assay on NCI-H23 lung; -68.4% (active) in the assay on NCI-H226 lung; 59.1% in the assay with NCI-H322M lung; 75.4% in the assay with HOP-62 NSCLC; 33.4% in the assay on NCI-H460 lung; 39.7% with HOP-92 NSCLC. The growth in the assay with NCI-H522 lung was 46.9%; in the assay on A549/ATCC NSCLC, 57%; in the assay on 786-0 renal, 52.3%; with COLO 205 colon, 63.9%.
With `N[C@@H](CSSC[C@H](N)C(=O)Nc1ccc(OCC2CCCC2)cc1)C(=O)Nc1ccc(OCC2CCCC2)cc1`, the growth is -92.9% (active) with NCI-H23 lung; -72.5% (active) in the assay on NCI-H226 lung; -99.5% (active) in the assay with NCI-H322M lung; -90.7% (active) in the assay on HOP-62 NSCLC; -77.1% (active) with NCI-H460 lung; -72.8% (active) with HOP-92 NSCLC. Further, the growth in the assay with NCI-H522 lung was -93.2% (active); in the assay on A549/ATCC NSCLC, -90.7% (active); in the assay on 786-0 renal, -59.9% (active); with COLO 205 colon, -92.5% (active).
Consider `O=C(NO)c1ccc(Cn2ccc3c(NCc4ccccc4)ncnc32)cc1`, for which the growth in the assay on NCI-H23 lung was -74.3% (active); in the assay on NCI-H226 lung, 23.8%; with NCI-H322M lung, 30.2%; in the assay on HOP-62 NSCLC, 12.7%; in the assay with NCI-H460 lung, 11.1%; in the assay with HOP-92 NSCLC, -19% (active). The growth in the assay with NCI-H522 lung is -51.5% (active); in the assay with A549/ATCC NSCLC it was 28.1%; with 786-0 renal it was 22.7%; in the assay on COLO 205 colon, -60.1% (active).
As for `C=C1CC[C@H](C(=C)C)[C@H]2C=C(C)C(=O)C3=C(C(=O)[C@@](C)(O)C3)[C@H]12`, the growth was -63.9% (active) with NCI-H23 lung; -57.8% (active) in the assay on NCI-H226 lung; -96.9% (active) in the assay with NCI-H322M lung; -72.7% (active) in the assay on HOP-62 NSCLC; -45.6% (active) with NCI-H460 lung; -90.8% (active) in the assay with HOP-92 NSCLC. Besides, the growth with NCI-H522 lung is -88.6% (active); with A549/ATCC NSCLC, -50.4% (active); with 786-0 renal it was 2.21% (active); with COLO 205 colon, -88.7% (active).
As to `N#C/C(=C\c1ccc(N(c2ccccc2)c2ccccc2)cc1)C(N)=O`, the growth in the assay with NCI-H23 lung is 55.9%; with NCI-H226 lung, -82.6% (active); in the assay with NCI-H322M lung, 92.9%; with HOP-62 NSCLC, 48.9%; in the assay with NCI-H460 lung, 5.51% (active); in the assay with HOP-92 NSCLC it was 75.5%. Further, the growth was 74.5% in the assay with NCI-H522 lung, 36.3% with A549/ATCC NSCLC, 53.9% in the assay on 786-0 renal and 19.7% in the assay on COLO 205 colon.
With `O=C(/C=C/Nc1ccccc1)c1ccc2c(c1)Nc1ccccc1S2`, the growth is 70% in the assay on NCI-H23 lung; 43.5% in the assay with NCI-H226 lung; 75.7% with NCI-H322M lung; 53.5% in the assay with HOP-62 NSCLC; 62.5% in the assay with NCI-H460 lung; 98.7% with HOP-92 NSCLC. For the same compound, the growth in the assay with NCI-H522 lung was 61.4%; in the assay on A549/ATCC NSCLC it was 87.7%; in the assay on 786-0 renal, 87.2%; in the assay with COLO 205 colon, 100%.
Consider `Cc1noc2c(Cc3ccccc3)nn(CC(=O)N/N=C/c3ccc(Cl)cc3)c(=O)c12`, for which the growth was 79.1% with NCI-H23 lung; 14.5% in the assay with NCI-H226 lung; 96.3% in the assay with NCI-H322M lung; 34.9% in the assay on HOP-62 NSCLC; 10.4% with NCI-H460 lung; 9.05% (active) in the assay with HOP-92 NSCLC. Besides, the growth in the assay with NCI-H522 lung was 83.9%; in the assay with A549/ATCC NSCLC, 20.4%; in the assay with 786-0 renal it was -23.9% (active); in the assay on COLO 205 colon it was 51.8%.
In the case of `COc1ccc(C(C)=C(c2ccc(OCCCN(C)C)cc2)c2ccc(OCCCN(C)C)cc2)cc1`, the growth in the assay with NCI-H23 lung was -95.6% (active); in the assay with NCI-H226 lung, -82.2% (active); in the assay with NCI-H322M lung, -97.1% (active); with HOP-62 NSCLC it was -92.2% (active); in the assay on NCI-H460 lung, -44.2% (active); in the assay on HOP-92 NSCLC, -74.5% (active). Also, the growth in the assay on NCI-H522 lung is -92.7% (active); in the assay on A549/ATCC NSCLC, -92.5% (active); in the assay with 786-0 renal it was -82.6% (active); in the assay on COLO 205 colon it was -90.2% (active).
As to `CN(C)CCNC(=O)OCCCCOc1cc(O)c2c(=O)cc(-c3ccccc3)oc2c1`, the growth was -2.08% (active) with NCI-H23 lung; 12.1% with NCI-H226 lung; -31.2% (active) with NCI-H322M lung; 2.14% (active) with HOP-62 NSCLC; -33.9% (active) with NCI-H460 lung; -42.6% (active) in the assay on HOP-92 NSCLC. In addition, the growth was -77% (active) in the assay with NCI-H522 lung, 4.88% (active) in the assay with A549/ATCC NSCLC, -34.5% (active) in the assay with 786-0 renal and -46.4% (active) in the assay on COLO 205 colon.
With `CC(=O)Nc1ccc(-c2cn(-c3cccc(C(=O)Nc4ccc(F)c(C(F)(F)F)c4)c3)nn2)cn1`, the growth in the assay on NCI-H23 lung is 23.6%; in the assay with NCI-H226 lung, 26.4%; with NCI-H322M lung it was 54.3%; in the assay on HOP-62 NSCLC, 87.7%; with NCI-H460 lung, -47.1% (active); in the assay on HOP-92 NSCLC it was 65.6%. For the same compound, the growth with NCI-H522 lung was 62.3%; with A549/ATCC NSCLC it was 54.3%; in the assay with 786-0 renal, 79.9%; in the assay on COLO 205 colon it was 46%.
Regarding `COc1ccc(C(=O)/C=C/c2ccc(Cl)c(C(F)(F)F)c2)cc1S(N)(=O)=O`, the growth in the assay on NCI-H23 lung is -86.5% (active); in the assay on NCI-H226 lung, -95.3% (active); in the assay on NCI-H322M lung it was -100% (active); with HOP-62 NSCLC, -84% (active); with NCI-H460 lung, -79.2% (active); in the assay with HOP-92 NSCLC, -68.8% (active). In addition, the growth in the assay with NCI-H522 lung is -83.2% (active); with A549/ATCC NSCLC, -78.1% (active); in the assay with 786-0 renal, -85.6% (active); in the assay with COLO 205 colon it was -71.5% (active).
